Bioassay records: PubChem, National Center for Advancing Translational Sciences (NCATS)
IP6K1 inhibitor = Primary qHTS assay for small molecule inhibitors of Inositol hexaphosphate kinase 1 (IP6K1). Inositol hexakisphosphate kinase 1 (Homo sapiens), Q92551. IP6K1 kinase, ADP-Glo luminescence, 2 h; stronger effect = lower value. activity change, % (series mostly up to about 58 µM). actives 0.81% (n = 140,000); in the data active = activity change below about -25%; note: % is set by controls: 0 for no effect and ±100 for the full control effect
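ADP-Glo luminescence measures ADP made by human IP6K1 during a 2 h RT reaction with ATP/IP6 (mix at 1.3 mM/130 uM); top library doses 57.5 and 19.1 uM final.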
KDM5B inh = Primary screen for KDM5B Histone Demethylases FDH-coupled qHTS; Lysine-specific demethylase 5B (Homo sapiens), Q9UGL1; KDM5B demethylase, FDH-coupled NADH fluorescence (FDH is formaldehyde dehydrogenase); Potency, µM (highest dose often 57.7 µM), usual class: inhibitors; actives 2.6% (n = 220,000); active = well fitted inhibition curve with a large enough effect; inconclusive = small, poorly fitted or top-dose-only effect; inactive = no such curve, though single readings can be large or run the other way; note: potency is the fitted concentration of half-maximal effect; 0% is about no effect; nearly all actives have a fitted effect of over 70% in size
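Measured: NADH fluorescence change, 30 min, RT. System: KDM5BΔAP 200 nM final, H3K4me3 peptide, α-KG, Fe(II), ascorbate, NAD⁺ plus FDH, pH 7.5 HEPES. Compounds: titrated, 10 min pre-incubation with enzyme.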
An asterisk follows results filed as active; i = inactive; ? = inconclusive; · = no result given. Rows were chosen to be rich in hits. Some 2.7% of all compounds tested hit in one or more screens of this group.

SMILES	IP6K1 inhibitor	KDM5B inh
O=C(O)C1=NOC2CN(CC3CCOCC3)CC12 (stereo not drawn)	6	i
CCNC(=O)NC[C@H]1C[C@@H]2CCN1C[C@@H]2c1cc(-c2ccc3ccccc3c2)nn1C	-7	i
Cc1nc(-c2ccco2)cc([C@H]2CN3CC[C@H]2C[C@@H]3CNC(=O)c2cccs2)n1	17	?
Cc1nc(-c2ccco2)cc([C@H]2CN3CC[C@H]2C[C@@H]3CNC(=O)Cc2cccs2)n1	7	18µM*
COc1cc2c(cc1OCc1ccccc1)N(C(=O)c1cc3ccccc3n1C)CC21CCN(C)CC1	-14	?
CC(C)NC(=O)N1C[C@@H]2C[C@H](C1)c1ccc(-c3cccc(C(F)(F)F)c3)c(=O)n1C2	16	i
Cc1ccccc1-c1ccc2n(c1=O)C[C@H]1C[C@@H]2CN(C(=O)Nc2ccccc2)C1	-1	?
COc1ccc(CCC(=O)N2[C@H]3CC[C@@H]2c2cnc(-c4ccc(F)cc4)nc2C3)cc1	37	i
CCCS(=O)(=O)Nc1ccc(=O)n2c1[C@@H]1C[C@@H](CN(S(=O)(=O)c3ccc(OC)cc3)C1)C2	8	22µM*
CCn1cc(CN2CCN(C(=O)COc3ccccc3)CC2)ccc1=O	-2	?
CC(C)(CC(=O)O)CC(=O)N1C[C@@H]2C[C@H](C1)c1ccc(-c3cccc(C#N)c3)c(=O)n1C2	4	i
O=C(O)CSCC(=O)N1C[C@@H]2C[C@H](C1)c1ccc(-c3cccc(C(F)(F)F)c3)c(=O)n1C2	12	32µM*
COc1cc2c(cc1OCc1ccccc1)NC(=O)C21CCN(c2ncccn2)CC1	-21	?
CCOC(=O)[C@H]1CN(C(=O)c2ccc(C)cc2)[C@]2(C)C(=O)N(CCOC)c3ccccc3[C@H]12	2	·
Cc1nc(-c2ccc(N(C)C)cc2)cc([C@H]2CN3CC[C@H]2C[C@@H]3CNC(=O)NC(C)C)n1	-12	11µM*
CN(C)CC(=O)Nc1ccc2n(c1=O)C[C@H]1C[C@@H]2CN(S(=O)(=O)c2ccccc2)C1	-2	?
COc1cc2c(cc1OCc1ccccc1)NC(=O)C21CCN(c2ccccn2)CC1	-6	25µM*
Cc1nc(-c2ccccc2Br)cc([C@H]2CN3CC[C@H]2C[C@@H]3CNC(=O)Nc2cccc(C#N)c2)n1	0	?
CCOC(=O)[C@H]1CN(C(=O)CCc2ccccc2)[C@]2(C)C(=O)N(CCOC)c3ccccc3[C@H]12	16	·
CCCS(=O)(=O)Nc1ccc(=O)n2c1[C@@H]1C[C@@H](CN(S(=O)(=O)c3ccccc3)C1)C2	9	i
CCCCCCC1C(=O)O[C@H](C)[C@H](NC(=O)c2cccc(NC=O)c2O)C(=O)O[C@@H](C)[C@@H]1OC(=O)CC(C)C (stereo partly drawn)	15	·
COc1ccc(-c2cc([C@H]3CN4CC[C@H]3C[C@@H]4CNC(=O)C(C)(C)C)nc(C)n2)cc1OC	1	32µM*
COc1ccc(-c2cc3c(cn2)CN(C)CCN3)cc1OC	-10	35µM*
COC(=O)c1sccc1NC(=O)N1[C@H]2CC[C@@H]1c1cncnc1C2	15	i
c1cnc2c(c1)NC1(CCCNC1)C(=NC1CCCC1)N2 (stereo not drawn)	0	25µM*
SMILES	IP6K1 inhibitor	KDM5B inh
N#Cc1ccccc1S(=O)(=O)N1C[C@@H]2C[C@H](C1)c1ccc(-c3ccc(Cl)cc3)c(=O)n1C2	-9	35µM*
COc1cc2c(cc1OC1CCCC1)NC(=O)C21CCN(c2ccc(C#N)cn2)CC1	-8	32µM*
CC(C)CN1Cc2ccccc2-n2ccnc2C12CCN(C(=O)c1ccc(F)cc1)CC2	20	i
C=C[C@H]1CN2CC[C@H]1C[C@@H]2CNC(=O)C1CC1	20	i
COCCC(=O)N1C[C@@H]2C[C@H](C1)c1ccc(-c3cccc(C(F)(F)F)c3)c(=O)n1C2	7	40µM*
CN(C)CC(=O)N1C[C@@H]2C[C@H](C1)c1c(-c3cccc(C#N)c3)ccc(=O)n1C2	-2	i
COc1ccccc1-c1cc([C@H]2CN3CC[C@H]2C[C@@H]3CNC(=O)CCC(=O)O)nc(C)n1	8	32µM*
Cc1ccc(C(=O)NC[C@H]2C[C@@H]3CCN2C[C@@H]3c2cc(-c3cccs3)nc(C)n2)cc1	19	35µM*
CN1CCN(C(=O)Cc2c[nH]c3ncc(-c4ccc(Cl)cc4)cc23)CC1	-10	32µM*
O=C(Cc1c[nH]c2ccccc12)N1CCN(Cc2ccccc2)CC1	·	i
CN1CCN(C(=O)Cc2c[nH]c3ncc(-c4ccc(F)c(Cl)c4)cc23)CC1	1	40µM*
N#Cc1ccccc1S(=O)(=O)N1C[C@@H]2C[C@H](C1)c1c(-c3ccccc3F)ccc(=O)n1C2	12	i
CCOC(=O)[C@H]1CN(C(=O)CC2CCCC2)[C@]2(C)C(=O)N(CC3CC3)c3ccccc3[C@H]12	7	·
COc1cccc(Nc2cc3c(cn2)CN(C)CCN3)c1	-2	?
O=C(NC[C@H]1C[C@@H]2CCN1C[C@@H]2CN1CCOCC1)Nc1ccsc1	-3	i
CCOC(=O)[C@@H]1[C@H]2c3ccccc3N(C)C(=O)[C@H]2N(C(=O)NC2CCCC2)[C@@H]1c1ccccc1	15	·
CN(C)Cc1ccccc1-c1ccc2n(c1=O)C[C@H]1C[C@@H]2CN(C(=O)c2cccs2)C1	-3	?
Cc1nc(-c2ccc(N(C)C)cc2)cc([C@H]2CN3CC[C@H]2C[C@@H]3COC(=O)Nc2ccccc2)n1	-8	?
Cc1noc(C)c1COc1ccc(CC(=O)N2CCN(CC(=O)N3CCCCC3)CC2)cc1	·	i
CC(C)(C)CC(=O)N1C[C@@H]2C[C@H](C1)c1ccc(NC(=O)c3ccco3)c(=O)n1C2	9	?
COc1ccccc1-c1cc([C@H]2CN3CC[C@H]2C[C@@H]3COC(=O)NC2CCCCC2)nc(C)n1	9	28µM*
CCOC(=O)[C@H]1CN(C(=O)/C=C/c2ccccc2)[C@]2(C)C(=O)N(CCOC(C)=O)c3ccccc3[C@H]12	0	·
CCOC(=O)[C@H]1CN(C(=O)NC2CCCC2)[C@]2(C)C(=O)N(CCOC(C)=O)c3ccccc3[C@H]12	3	·
O=C1NCCCCCN(Cc2cccnc2)[C@H]2CCC[C@@H]12	-5	?
C=C[C@H]1CN2CC[C@H]1C[C@@H]2CNC(=O)C1CCCCC1	-10	i
O=C(O)C1=NOC2CN(CC3CCNC3)CC12 (stereo not drawn)	0	141µM*
CN1Cc2ccccc2NC(=O)C12CCNC2 (stereo not drawn)	-11	i
Cc1nc(-c2ccc(N(C)C)cc2)cc([C@H]2CN3CC[C@H]2C[C@@H]3CNC(=O)c2ccco2)n1	-4	25µM*
COc1cc2c(cc1CCc1ccccc1)N(C(=O)c1c[nH]c3ccccc13)CC21CCN(C(C)=O)CC1	-10	?
OC[C@@H]1[C@H]2CN(Cc3ccoc3)CCN2C[C@H]1c1ccccc1	3	·
